Results: the supplement of paper PMC13380429
Values without a mark were called inactive.

Test system: Vero E6 infected with SARS-CoV-2
Assay: inhibition of SARS-CoV-2 cytopathic effect; higher = more antiviral protection, active = above 15
Settings: 48 h

| SMILES | inhibition of SARS-CoV-2 cytopathic effect (1 nM) | inhibition of SARS-CoV-2 cytopathic effect (8.33 nM) | inhibition of SARS-CoV-2 cytopathic effect (100 nM) | inhibition of SARS-CoV-2 cytopathic effect (833.33 nM) | inhibition of SARS-CoV-2 cytopathic effect (10000 nM) |
| --- | --- | --- | --- | --- | --- |
| C[C@](O)(COc1ccc(C#N)cc1)C(=O)Nc1ccc(C#N)c(C(F)(F)F)c1 [ostarine] | -0.2% | -1.03% | 1.02% | -1.16% | 1.37% |
| CCOC(=O)c1ccccc1OC(=O)CCCCCCCC(=O)Oc1ccccc1C(=O)OCC | 6.82% | 0.93% | -6.73% | -0.1% | -6.2% |
| N=C1CCCN1Cc1[nH]c(=O)[nH]c(=O)c1Cl [tipiracil] | 2.52% | 2.02% | 0.58% | -1.37% | 2.84% |
| CS(=O)(=O)c1ccc([C@@H](O)[C@@H](CO)NC(=O)C(Cl)Cl)cc1 [thiamphenicol] | -1.6% | -2.5% | -3.22% | -3.59% | -2.23% |
| COc1cc2c(NC3CCN(C(C)C)CC3)nc(C3CCCCC3)nc2cc1OCCCN1CCCC1 | 0.58% | -2.43% | -1.38% | -2.98% | 59.6% (active) |
| O=C(O)C1=CO[C@@H](O[C@@H]2O[C@H](CO)[C@@H](O)[C@H](O)[C@H]2O)[C@@H]2C(CO)=CC[C@H]12 [Geniposidic acid] | -0.41% | 3.01% | 0.36% | -1.23% | 1.07% |
| CNC(=O)c1c(I)c(NC(C)=O)c(I)c(C(=O)O)c1I [iothalamic-acid-d3] | -5.17% | -2.14% | -1.59% | 0.31% | -1.65% |
